A selection: hits, their analogues and other compounds. The true share with any hit is near 3.4%.
FBW7 activator: human FBW7 E3 ligase activation, primary screen; normalized activity (activation), % at 26.1 µM; Q969H0; AlphaScreen FBW7–phospho-cyclin E peptide binding, activator screen; 0.13% of 650,000 active; in the data active means normalized activity above about 1.9%;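 further: purified mutant Fbw7 with reduced substrate affinity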
GPR151 activ: activators of human GPR151; PathHunter beta-arrestin GPR151 cells, luminescence; activation, % at 11.2 µM; 1% of 650,000 active; AID 1508602; in the data active means activation above about 4.9%
MITF inh: inhibitors of human MITF | AlphaScreen MITF homodimerization, bead proximity signal | AID 1259374 | O75030 | inhibition, % at 2.6 µM | 0.91% of 650,000 active; in the data active means inhibition above about 50%
TEAD-YAP block: TEAD-YAP interaction inhibition; HEK-TIYL cells, TEAD-Gal4/YAP UAS-luciferase luminescence; inhibition, % at 9.12 µM; 1.4% of 640,000 active; AID 1259422; in the data active means inhibition above about 32%
A number is an active result; - = inactive.

SMILES | FBW7 activator | GPR151 activ | MITF inh | TEAD-YAP block
Cc1cc(C)c(C#N)c(SCC(=O)Nc2ccccc2C(=O)O)n1 | - | - | - | -
CC(=O)Nc1ccc(C(=O)Nc2ccncc2)cc1 | - | - | - | -
CCN(CC)c1ccc(N=Cc2c(O)[nH]c(=S)[nH]c2=O)cc1 | - | - | 51 | -
Nc1ccc2oc(-c3cccc(Br)c3)nc2c1 | - | - | - | -
CCOC(=O)C(=O)Nc1c(C)cc(C)cc1C | - | - | - | -
COC(=O)c1sc2nc(CSc3nc4nc(C)cc(C)n4n3)[nH]c(=O)c2c1C | - | - | - | -
COc1cc(CC(=O)N2CCc3nc(N4CCCC4)[nH]c(=O)c3C2)cc(OC)c1OC | - | - | - | -
COc1ccccc1NC(=O)CCc1nc(-c2ccc(C(C)(C)C)cc2)no1 | - | - | - | 71
Fc1ccc(Nc2ccn3ncc(-c4ccsc4)c3n2)cc1Cl | 2.0 | - | - | -
COc1ccc(CN(Cc2ccccn2)S(=O)(=O)c2ccc(F)cc2F)cc1OC | - | - | - | -
Cc1cc(C(=O)CSc2nnc(-c3cccs3)o2)c(C)n1CC1CCCO1 (centres undefined) | - | - | - | -
CCOc1cccc(-c2cc(C(=O)N/N=C(\C)c3cccs3)[nH]n2)c1 | - | - | - | -
CCOc1ccc(/C=N/NC(=O)c2cccs2)cc1 | - | - | - | -
CC(=O)c1c(C)[nH]c(C(=O)CN2C(=O)c3ccccc3S2(=O)=O)c1C | - | - | - | 40.7
c1cc(-c2cnc3ccc(NCc4ccc5c(c4)OCO5)nn23)ccn1 | - | - | - | 47
COc1ccc(OC)c(-n2c(C)cn3c4c(=O)n(C)c(=O)n(C)c4nc23)c1 | - | - | - | -
OCc1ccc(-c2cnn3c(N4CCOCC4)ccnc23)cc1 | - | - | - | 42
CCc1nnc2n1N(C(C)=O)C(c1ccccc1)=C(C(C)=O)S2 | - | - | - | -
COc1ccc(C(=O)Cn2cnc3c(nnn3-c3cc(C)cc(C)c3)c2=O)cc1 | - | - | - | -
CC(=O)N1CCc2cc(NC(=O)CSc3nnc4ccccn34)ccc21 | - | - | - | -
COC(=O)c1cccc(NC(=O)COc2ccccc2Br)c1 | - | - | - | 43
O=Cc1ccc(OCc2ccc3c(c2)OCO3)c(Cl)c1 | - | - | - | 71.9
CC(=O)N(C1=C(N2CCOCC2)C(=O)c2ccccc2C1=O)c1cc(C)cc(C)c1 | - | - | - | 39
COC(=O)c1c(C)oc2c1cc(NS(=O)(=O)c1ccccc1)c1ccccc12 | - | - | - | -
CN(C)/C=C/C=C1\CCC/C(=C\N(C)C)C1=O | - | - | 52 | -
SMILES | FBW7 activator | GPR151 activ | MITF inh | TEAD-YAP block
O=C(CN(c1ccccc1)S(=O)(=O)c1ccccc1)N1CCN(c2ccccc2)CC1 | - | - | - | -
NC(=O)NNC(=O)c1cc2c(s1)CCCC2 | - | - | - | -
COc1ccc(-c2cc(-c3c(O)ccc4ccccc34)[nH]n2)cc1 | - | - | - | 89
COc1ccc(-c2cnc3ccc(N[C@H](CO)C(C)C)nn23)c(OC)c1 | 2.0 | - | - | -
COc1ccc(-c2cnnc(NCCCn3ccnc3)n2)cc1 | - | - | - | 32
COC(=O)c1cccc(OCC(O)Cn2c(C)nc3ccccc32)c1 (centres undefined) | - | - | - | 39
CCCOC(=O)c1c(NC(=O)/C=C/C(=O)O)sc2c1CCCC2 | - | - | - | 37
Cc1ccc(Nc2nnc(SCC(=O)Nc3sc4c(c3C(N)=O)CCC4)s2)cc1 | - | - | - | -
COc1ccccc1C(=O)Nc1cccc(N2CCC(NCc3ccsc3)CC2)c1 | - | - | - | -
Cc1ccc2oc(-c3cccc(N)c3C)nc2c1 | - | - | - | 43.2
Cc1ccnc(NC(c2cccnc2)c2ccc3cccnc3c2O)c1 (centres undefined) | - | - | 66 | -
CCc1nnc(NC(=O)CSc2nnc(C)c(=O)[nH]2)s1 | - | - | - | -
Fc1ccc(Nc2nc(NCc3ccco3)c3ccccc3n2)cc1 | - | - | - | 36
N#Cc1cc2cc3c(cc2nc1SCC(=O)Nc1ccccc1F)OCCO3 | - | - | - | 53.5
C#CC(O)(c1ccc(OC)cc1OC)c1ccc(OC)cc1OC | - | - | - | 33.4
COc1ccc(N2CCN(C(=O)Cc3c[nH]c4ccccc34)CC2)cc1 | - | - | - | -
CC(C)NS(=O)(=O)Nc1cccc2ccccc12 | - | - | - | -
O=C(Nc1ccc2nc(SCC(=O)N3CCOCC3)sc2c1)c1ccccc1 | - | - | - | -

Bioassay records as filed in PubChem.
